Laboratory results: PubChem BioAssay AID802 (Columbia University Molecular Screening Center, 2007)
The whole screen tested about 95,000 compounds, of which about 460 (0.48%) were called active.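 The calls were made as follows: active = inhibition above the batch mean plus 3 SD, with images confirmed as a hit by eye (cut at about 37% in these data); inconclusive = inhibition above that limit but hit not confirmed in images; inactive = inhibition not above that limit.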 The entries come from a sample that favours actives as a whole.

Test: inhibitors of TNFa-induced VCAM1 expression, primary screen, imaging, HUVEC, TNFa stimulus, immunofluorescence (AID 802);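 also: 0% = TNF-stimulated DMSO wells and 100% = unstimulated control wells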
Details: HUVEC TNFa-induced VCAM-1 immunofluorescence, high-content imaging; at 2 µM; stronger effect = higher value

inhibition, inactive:
COc1ccccc1NC(=O)C1CCCN(c2cc(C)nc3ncnn23)C1 (stereo unspecified) 3.1%
COc1ccc(OC)c(/C=N/NC(=O)CSc2nnc(C)n2-c2ccccc2)c1 0.9%
CC(C)NC(=O)CSc1nnc(COc2ccccc2Cl)o1 6.7%
O=C(Nc1ccccc1)c1ccc2nsnc2c1 -11.1%
FC(F)(F)c1cc(-c2ccco2)nc(NCc2ccc(Cl)cc2)n1 9.6%
NS(=O)(=O)c1cccnc1Nc1cccc(Cl)c1 -4.5%
Cc1cc2cc(CNC(=O)c3cccs3)ccc2[nH]1 11.4%
O=C(Nc1ccn(Cc2ccccc2F)n1)c1ccc(COc2ccc(Cl)cc2Cl)o1 4.3%
CCCNC(=S)NC1CC2CCCC(C1)N2CC(C)C (stereo unspecified) 5.3%
CCC(C)(C)n1nnnc1CN1CCN(c2nc3ccc(C)cc3cc2C#N)CC1 3.1%
C=CCNC(=S)NNc1ncnc2sc3c(c12)CC(C)(C)OC3 27.9%
CCc1ccc(Nc2ncc3c(n2)CC(c2ccco2)CC3=O)cc1 (stereo unspecified) -20.6%
CCN(CC)S(=O)(=O)c1ccc2c3c(cccc13)C(=O)S2 8.1%
CCOC(=O)C1(S(=O)(=O)c2ccccc2)CCN(Cc2ccccc2)CC1 -5.9%
COc1ccc(/C=N/Nc2nc3ccccc3o2)cc1OC -32.9%
COc1ccc(/C=N\NC(=O)c2sc(N)nc2C)cc1OC -10.1%
COc1ccc(C(=O)Nc2nc(-c3ccc(S(=O)(=O)N4CCOCC4)cc3)cs2)cc1 -4.5%
Oc1ccccc1/C=N/n1c(-c2cccs2)n[nH]c1=S -7.1%
CCN(CC)CCN1C(=O)C(=O)/C(=C(/O)c2cnn(-c3ccccc3)c2C)C1c1cccs1 (stereo unspecified) -0.9%
C/C(=C\C(=O)c1ccccc1)Nc1cccc(O)c1 -2.3%
CCC(=O)Nc1cccc(NC(=O)c2cccnc2)c1 7.8%
Cc1c(NC(=O)/C=C/C(=O)O)cccc1[N+](=O)[O-] 3.3%
CCOC(=O)c1c(N=CN(C)C)c(C#N)c2n1CCCC2 8.7%
CCn1c2ccccc2c2cc(NC(=O)C/C(C)=N/NC(=O)c3ccccc3N)ccc21 1.3%
CC(CNC(=O)c1ccc(Br)o1)NC(=O)c1ccc(Br)o1 (stereo unspecified) -12.4%
CCOC(=O)N1CCN(C(=O)CSc2ccc(Cl)cc2)CC1 -18.1%
CC(C)c1ccc(/C=C/C(=O)NNC(=O)c2cccnc2)cc1 -5.5%

inhibition, active:
COc1ccc(-c2nnc(SCC(=O)NC3CCCCC3)o2)cc1OC 87.2%
COc1ccc(CCN(Cc2cc3cccc(C)c3[nH]c2=O)C(=O)N2CCCC2)cc1OC 91.4%
Cc1cccc(N=C2NC(=O)CS2)c1C 97.1%
Cc1ccc(-n2nc3ccc(NC(=O)/C=C/c4ccco4)cc3n2)cc1C 46.8%
